In ChEMBL document CHEMBL1961873, “Compounds: GSK PKIS; Assays: Nanosyn kinase panel” (2012):

Key:
[1] = target: Mitogen-activated protein kinase kinase kinase kinase 4 (Homo sapiens) (UniProt O95819); details: at 1 µM;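 also: reported figure is an averaged inhibition value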
[2] = target: Dual specificity mitogen-activated protein kinase kinase 1 (Homo sapiens) (UniProt Q02750); details: at 0.1 µM
[3] = target: Dual specificity mitogen-activated protein kinase kinase 1 (Homo sapiens) (UniProt Q02750); details: at 1 µM
[4] = target: Misshapen-like kinase 1 (Homo sapiens) (UniProt Q8N4C8); details: at 0.1 µM
[5] = target: Misshapen-like kinase 1 (Homo sapiens) (UniProt Q8N4C8); details: at 1 µM
[6] = target: T1, Serine/threonine-protein kinase 4 (Homo sapiens) (UniProt Q13043); details: at 0.1 µM
T1 sequence (whole entry): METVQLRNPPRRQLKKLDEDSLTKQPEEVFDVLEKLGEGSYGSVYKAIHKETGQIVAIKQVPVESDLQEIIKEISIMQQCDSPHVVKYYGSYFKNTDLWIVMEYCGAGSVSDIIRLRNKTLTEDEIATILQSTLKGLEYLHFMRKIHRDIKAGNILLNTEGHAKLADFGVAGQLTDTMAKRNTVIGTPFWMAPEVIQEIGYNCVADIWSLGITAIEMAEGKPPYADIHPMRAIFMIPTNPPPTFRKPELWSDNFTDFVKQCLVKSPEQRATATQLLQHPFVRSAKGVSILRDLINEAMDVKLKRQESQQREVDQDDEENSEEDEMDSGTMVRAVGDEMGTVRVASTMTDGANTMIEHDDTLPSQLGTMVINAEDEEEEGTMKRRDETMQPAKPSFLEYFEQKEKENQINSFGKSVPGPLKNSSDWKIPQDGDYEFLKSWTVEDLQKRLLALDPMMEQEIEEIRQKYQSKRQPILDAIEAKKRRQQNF

[7] = target: T1, Serine/threonine-protein kinase 4 (Homo sapiens); details: at 1 µM
[8] = target: T2, Serine/threonine-protein kinase 3 (Homo sapiens) (UniProt Q13188); details: at 0.1 µM
T2 sequence (whole entry): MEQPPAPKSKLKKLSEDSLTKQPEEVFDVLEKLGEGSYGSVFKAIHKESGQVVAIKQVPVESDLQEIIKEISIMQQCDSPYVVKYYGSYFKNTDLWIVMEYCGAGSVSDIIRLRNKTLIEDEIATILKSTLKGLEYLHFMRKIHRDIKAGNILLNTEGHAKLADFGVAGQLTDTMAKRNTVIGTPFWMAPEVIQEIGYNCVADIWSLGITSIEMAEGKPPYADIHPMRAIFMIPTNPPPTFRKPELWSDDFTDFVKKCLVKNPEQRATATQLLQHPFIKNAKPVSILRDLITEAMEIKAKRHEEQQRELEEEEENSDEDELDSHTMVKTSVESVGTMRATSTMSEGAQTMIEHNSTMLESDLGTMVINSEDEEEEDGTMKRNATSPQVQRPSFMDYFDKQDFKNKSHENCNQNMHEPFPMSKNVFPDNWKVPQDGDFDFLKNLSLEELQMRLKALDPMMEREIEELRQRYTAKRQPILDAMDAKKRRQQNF

[9] = target: T2, Serine/threonine-protein kinase 3 (Homo sapiens); details: at 1 µM
[10] = target: Serine/threonine-protein kinase 26 (Homo sapiens) (UniProt Q9P289); details: at 0.1 µM
[11] = target: Serine/threonine-protein kinase 26 (Homo sapiens) (UniProt Q9P289); details: at 1 µM
[12] = target: Serine/threonine-protein kinase PAK 1 (Homo sapiens) (UniProt Q13153); details: at 0.1 µM
[13] = target: Serine/threonine-protein kinase PAK 1 (Homo sapiens) (UniProt Q13153); details: at 1 µM
[14] = target: Serine/threonine-protein kinase PAK 2 (Homo sapiens) (UniProt Q13177); details: at 0.1 µM
[15] = target: Serine/threonine-protein kinase PAK 2 (Homo sapiens) (UniProt Q13177); details: at 1 µM
[16] = target: Serine/threonine-protein kinase PAK 3 (Homo sapiens) (UniProt O75914); details: at 0.1 µM
[17] = target: Serine/threonine-protein kinase PAK 3 (Homo sapiens) (UniProt O75914); details: at 1 µM
[18] = target: Serine/threonine-protein kinase PAK 5 (Homo sapiens) (UniProt Q9P286); details: at 0.1 µM
[19] = target: Serine/threonine-protein kinase PAK 5 (Homo sapiens) (UniProt Q9P286); details: at 1 µM
[20] = target: Serine/threonine-protein kinase PAK 6 (Homo sapiens) (UniProt Q9NQU5); details: at 0.1 µM;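 also: mean PAK6 inhibition reported from the GSK PKIS screen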

Chain of Mitogen-activated protein kinase kinase kinase kinase 4 (Homo sapiens) (O95819 2-1239 limits assumed): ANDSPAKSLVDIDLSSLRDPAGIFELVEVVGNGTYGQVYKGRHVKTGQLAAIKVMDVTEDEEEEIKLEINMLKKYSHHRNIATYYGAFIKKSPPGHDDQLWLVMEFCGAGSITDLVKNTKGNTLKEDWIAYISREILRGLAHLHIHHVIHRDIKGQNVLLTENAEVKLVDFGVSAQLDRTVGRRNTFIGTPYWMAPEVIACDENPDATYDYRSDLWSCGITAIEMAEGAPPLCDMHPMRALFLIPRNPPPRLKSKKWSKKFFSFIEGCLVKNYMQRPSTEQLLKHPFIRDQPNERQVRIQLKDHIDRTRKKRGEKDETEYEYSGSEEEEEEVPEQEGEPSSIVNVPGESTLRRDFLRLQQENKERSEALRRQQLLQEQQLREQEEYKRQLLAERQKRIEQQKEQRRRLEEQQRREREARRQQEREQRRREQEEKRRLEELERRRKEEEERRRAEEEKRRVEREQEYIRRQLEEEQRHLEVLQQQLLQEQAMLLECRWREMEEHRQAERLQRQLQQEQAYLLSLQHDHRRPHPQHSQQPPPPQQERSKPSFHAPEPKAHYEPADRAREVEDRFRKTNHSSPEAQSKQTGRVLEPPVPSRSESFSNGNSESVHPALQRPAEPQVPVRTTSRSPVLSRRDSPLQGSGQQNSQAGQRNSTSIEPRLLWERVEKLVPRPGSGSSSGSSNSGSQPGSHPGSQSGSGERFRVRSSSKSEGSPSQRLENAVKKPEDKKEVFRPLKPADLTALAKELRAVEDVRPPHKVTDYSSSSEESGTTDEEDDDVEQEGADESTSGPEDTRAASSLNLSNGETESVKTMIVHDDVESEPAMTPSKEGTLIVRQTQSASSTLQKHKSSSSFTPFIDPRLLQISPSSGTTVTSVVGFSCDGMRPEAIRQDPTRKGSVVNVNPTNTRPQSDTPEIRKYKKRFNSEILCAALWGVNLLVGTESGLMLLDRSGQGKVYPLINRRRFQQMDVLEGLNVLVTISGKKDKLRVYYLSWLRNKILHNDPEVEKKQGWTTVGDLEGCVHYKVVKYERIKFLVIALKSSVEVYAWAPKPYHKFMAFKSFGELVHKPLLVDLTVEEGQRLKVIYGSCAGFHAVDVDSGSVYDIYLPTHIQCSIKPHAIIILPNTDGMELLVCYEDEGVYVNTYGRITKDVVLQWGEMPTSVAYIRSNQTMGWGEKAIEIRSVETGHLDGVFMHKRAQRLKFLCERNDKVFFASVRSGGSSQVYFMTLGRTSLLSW
Chain of Serine/threonine-protein kinase PAK 3 (Homo sapiens) (O75914 whole entry, looked up): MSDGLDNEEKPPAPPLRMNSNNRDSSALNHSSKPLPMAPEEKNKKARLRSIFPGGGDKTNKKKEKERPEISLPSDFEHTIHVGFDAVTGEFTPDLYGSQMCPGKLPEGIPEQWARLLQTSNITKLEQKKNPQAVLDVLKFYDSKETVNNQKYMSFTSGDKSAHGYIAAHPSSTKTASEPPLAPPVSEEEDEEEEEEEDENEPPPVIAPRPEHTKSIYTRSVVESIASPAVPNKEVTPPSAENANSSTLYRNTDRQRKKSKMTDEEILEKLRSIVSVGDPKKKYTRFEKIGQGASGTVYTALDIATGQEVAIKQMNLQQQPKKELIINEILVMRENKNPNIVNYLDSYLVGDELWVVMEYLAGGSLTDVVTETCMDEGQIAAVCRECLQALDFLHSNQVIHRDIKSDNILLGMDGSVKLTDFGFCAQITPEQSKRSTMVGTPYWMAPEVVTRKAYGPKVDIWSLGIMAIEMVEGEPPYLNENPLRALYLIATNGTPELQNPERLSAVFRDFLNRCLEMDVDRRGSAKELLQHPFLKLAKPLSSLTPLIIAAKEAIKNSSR
Chain of Serine/threonine-protein kinase PAK 1 (Homo sapiens) (Q13153 whole entry): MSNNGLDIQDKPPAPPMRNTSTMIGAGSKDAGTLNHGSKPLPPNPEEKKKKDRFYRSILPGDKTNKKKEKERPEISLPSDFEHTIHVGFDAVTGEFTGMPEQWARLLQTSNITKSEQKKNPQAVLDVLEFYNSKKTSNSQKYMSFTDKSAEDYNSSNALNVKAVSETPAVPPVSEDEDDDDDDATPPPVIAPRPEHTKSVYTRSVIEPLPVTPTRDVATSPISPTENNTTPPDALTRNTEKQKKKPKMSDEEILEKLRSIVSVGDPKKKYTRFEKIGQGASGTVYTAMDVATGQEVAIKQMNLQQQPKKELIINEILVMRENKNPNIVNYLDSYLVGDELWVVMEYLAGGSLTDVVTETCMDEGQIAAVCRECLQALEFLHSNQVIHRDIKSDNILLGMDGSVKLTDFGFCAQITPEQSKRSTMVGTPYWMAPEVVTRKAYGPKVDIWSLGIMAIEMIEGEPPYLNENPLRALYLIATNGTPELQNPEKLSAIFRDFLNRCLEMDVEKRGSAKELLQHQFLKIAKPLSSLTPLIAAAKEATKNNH
Chain of Serine/threonine-protein kinase 26 (Homo sapiens) (Q9P289 2-416 limits assumed): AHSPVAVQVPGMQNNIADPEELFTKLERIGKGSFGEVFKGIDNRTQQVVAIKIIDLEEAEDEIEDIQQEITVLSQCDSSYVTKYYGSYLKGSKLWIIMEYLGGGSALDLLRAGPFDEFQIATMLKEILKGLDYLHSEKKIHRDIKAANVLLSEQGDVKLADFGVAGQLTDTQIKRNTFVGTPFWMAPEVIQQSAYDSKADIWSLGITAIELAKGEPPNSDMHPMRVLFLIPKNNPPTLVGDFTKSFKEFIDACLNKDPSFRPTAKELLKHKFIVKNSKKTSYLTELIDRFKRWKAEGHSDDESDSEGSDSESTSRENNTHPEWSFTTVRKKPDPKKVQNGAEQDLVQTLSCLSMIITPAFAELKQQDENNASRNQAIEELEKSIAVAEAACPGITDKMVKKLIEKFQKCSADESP
Chain of Misshapen-like kinase 1 (Homo sapiens) (Q8N4C8 whole entry, looked up): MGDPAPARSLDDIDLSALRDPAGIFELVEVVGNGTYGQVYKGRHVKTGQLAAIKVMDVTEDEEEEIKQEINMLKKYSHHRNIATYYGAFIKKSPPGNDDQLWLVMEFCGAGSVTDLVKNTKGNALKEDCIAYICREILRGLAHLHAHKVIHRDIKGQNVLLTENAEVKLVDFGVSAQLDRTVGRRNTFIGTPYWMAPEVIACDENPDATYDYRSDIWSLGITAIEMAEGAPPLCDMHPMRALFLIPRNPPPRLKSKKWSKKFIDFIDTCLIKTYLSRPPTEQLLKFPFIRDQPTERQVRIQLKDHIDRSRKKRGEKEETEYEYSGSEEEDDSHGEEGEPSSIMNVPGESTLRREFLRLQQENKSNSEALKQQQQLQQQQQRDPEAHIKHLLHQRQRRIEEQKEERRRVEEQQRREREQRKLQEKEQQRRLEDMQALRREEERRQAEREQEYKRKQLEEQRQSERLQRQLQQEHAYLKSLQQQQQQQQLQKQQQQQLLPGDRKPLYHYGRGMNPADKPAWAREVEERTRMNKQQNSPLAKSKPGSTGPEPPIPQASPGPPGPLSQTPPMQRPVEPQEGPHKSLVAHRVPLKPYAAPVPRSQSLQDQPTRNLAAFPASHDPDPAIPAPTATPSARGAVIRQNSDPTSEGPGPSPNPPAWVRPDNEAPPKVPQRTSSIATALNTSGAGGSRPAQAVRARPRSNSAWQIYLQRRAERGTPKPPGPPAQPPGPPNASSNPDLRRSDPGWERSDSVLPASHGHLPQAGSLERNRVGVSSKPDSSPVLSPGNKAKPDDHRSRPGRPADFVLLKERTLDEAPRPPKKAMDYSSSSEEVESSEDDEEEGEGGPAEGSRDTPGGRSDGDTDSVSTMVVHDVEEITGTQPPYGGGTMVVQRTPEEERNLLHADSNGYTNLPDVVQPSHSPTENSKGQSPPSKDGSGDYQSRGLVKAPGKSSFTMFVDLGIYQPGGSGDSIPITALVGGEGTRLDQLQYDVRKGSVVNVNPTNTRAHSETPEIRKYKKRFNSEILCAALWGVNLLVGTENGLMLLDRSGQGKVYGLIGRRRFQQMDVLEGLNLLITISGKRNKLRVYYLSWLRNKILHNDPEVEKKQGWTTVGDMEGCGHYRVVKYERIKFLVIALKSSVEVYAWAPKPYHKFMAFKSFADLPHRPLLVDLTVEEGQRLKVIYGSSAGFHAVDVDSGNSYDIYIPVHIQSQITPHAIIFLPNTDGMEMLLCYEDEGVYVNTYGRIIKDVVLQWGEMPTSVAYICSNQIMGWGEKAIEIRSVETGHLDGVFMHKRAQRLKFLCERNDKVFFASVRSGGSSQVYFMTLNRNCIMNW
Chain of Dual specificity mitogen-activated protein kinase kinase 1 (Homo sapiens) (Q02750 whole entry): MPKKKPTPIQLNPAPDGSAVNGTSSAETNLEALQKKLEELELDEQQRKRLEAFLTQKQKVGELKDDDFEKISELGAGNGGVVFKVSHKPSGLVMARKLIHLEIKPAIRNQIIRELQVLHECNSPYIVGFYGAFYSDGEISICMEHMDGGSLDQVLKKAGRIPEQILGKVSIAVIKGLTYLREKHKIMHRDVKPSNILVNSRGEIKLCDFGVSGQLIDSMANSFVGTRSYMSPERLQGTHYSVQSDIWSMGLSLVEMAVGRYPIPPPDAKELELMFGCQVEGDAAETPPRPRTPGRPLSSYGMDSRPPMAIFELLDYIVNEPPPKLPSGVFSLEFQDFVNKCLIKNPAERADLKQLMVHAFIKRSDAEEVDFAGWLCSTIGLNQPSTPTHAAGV
Chain of Serine/threonine-protein kinase PAK 2 (Homo sapiens) (Q13177 whole entry): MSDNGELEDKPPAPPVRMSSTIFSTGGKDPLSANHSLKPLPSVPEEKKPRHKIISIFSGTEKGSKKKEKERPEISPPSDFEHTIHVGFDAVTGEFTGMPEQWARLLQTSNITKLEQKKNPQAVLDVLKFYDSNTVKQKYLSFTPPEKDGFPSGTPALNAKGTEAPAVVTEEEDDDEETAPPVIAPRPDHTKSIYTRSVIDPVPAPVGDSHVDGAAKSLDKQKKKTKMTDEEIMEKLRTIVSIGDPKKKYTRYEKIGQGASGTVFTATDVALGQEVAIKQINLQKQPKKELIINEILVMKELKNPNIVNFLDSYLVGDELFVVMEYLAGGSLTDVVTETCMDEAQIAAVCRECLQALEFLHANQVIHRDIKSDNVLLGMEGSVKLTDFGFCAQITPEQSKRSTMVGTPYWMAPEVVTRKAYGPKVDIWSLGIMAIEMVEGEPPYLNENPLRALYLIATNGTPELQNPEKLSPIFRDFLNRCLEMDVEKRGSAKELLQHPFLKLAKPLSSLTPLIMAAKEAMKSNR

SMILES | inhibition [1] | inhibition [2] | inhibition [3] | inhibition [4] | inhibition [5] | inhibition [6] | inhibition [7] | inhibition [8] | inhibition [9] | inhibition [10] | inhibition [11] | inhibition [12] | inhibition [13] | inhibition [14] | inhibition [15] | inhibition [16] | inhibition [17] | inhibition [18] | inhibition [19] | inhibition [20]
FC(F)(F)c1cccc(-c2nn3ncccc3c2-c2ccnc(Nc3ccc4c(c3)OCCO4)n2)c1 | 58.1% | 2.31% | 4.08% | 9.69% | 55.8% | 4.33% | 6.24% | 5.41% | 4.99% | -0.12% | 0.56% | 3.7% | 3.72% | 1.01% | 1.43% | 1.69% | 2.03% | -5.89% | -2.25% | -3.42%
CCCN1CCC(c2ccc(Nc3nc(Nc4cc(F)ccc4C(N)=O)c4cc[nH]c4n3)c(OC)c2)CC1 | 78.9% | 9.27% | 37.7% | 21.8% | 70.2% | 10.6% | 43.9% | 5.71% | 13.8% | -0.72% | 0.06% | 5.31% | 3.04% | 1.19% | 2.08% | 4.32% | 5.21% | 1.36% | 22.6% | -9.18%
COc1ccc(-c2oc3ncnc(N)c3c2-c2ccc(NC(=O)Nc3cc(C(F)(F)F)ccc3F)cc2)cc1 | 10.1% | 6.74% | 7.26% | 6.56% | 6.71% | 12.5% | 19.3% | 12.7% | 18.3% | 0.51% | 0.01% | 6.65% | 5.48% | 3.2% | 3.66% | 4.72% | 4.39% | 16.8% | 0.17% | 2.23%
CCNC(=O)O[C@H]1CN[C@H](C#Cc2cc3ncnc(Nc4ccc(OCc5cccc(F)c5)c(Cl)c4)c3s2)C1 | 5.98% | 2.35% | 1.8% | 4.31% | 5.58% | 5.6% | 5.6% | 6.17% | 5.21% | -1.55% | -0.79% | 1.87% | 8.64% | 1.21% | 1.91% | 3.71% | 3.15% | 5.88% | 2.54% | 8.13%
COc1cccc(-c2c[nH]c3c(N/N=C/c4ccncc4)ncnc23)c1 | 74.5% | 1.76% | 6.21% | 17.5% | 61.9% | 5.59% | 15.2% | 4.97% | 13.2% | 2.3% | 20.3% | 2.35% | 1.11% | 0.94% | 0.74% | 1.83% | 2.84% | 0.46% | 0.73% | 5.9%
COc1cc2ncn(-c3cc(OCc4ccccc4C(F)(F)F)c(C(=O)N(C)C)s3)c2cc1OC | 2.4% | 0.8% | 1.58% | 1.7% | 2.67% | -0.01% | 3.43% | 1.15% | 4.03% | 0% | 3.36% | -0.17% | -2.04% | -1.09% | -0.86% | -0.48% | -0.61% | -6.21% | 0.3% | -7.29%
c1ccc(COc2ccc(Nc3ncnc4ccc(-c5ccco5)cc34)cc2)cc1 | 6.14% | 1.63% | 1.55% | 4.04% | 3.27% | -0.04% | 0.76% | 0.84% | 1.9% | 1.19% | 1.35% | 5.7% | 3.88% | -0.79% | -0.42% | 0.44% | 1.49% | -1.27% | -4.07% | 3.06%
CCOc1ccc2c(-c3ccnc(Nc4cccc(C(F)(F)F)c4)n3)cnn2n1 | 4.83% | 2.29% | 0.44% | 3.9% | 7.19% | 3.72% | 3.98% | 5.61% | 6.48% | 0.02% | 0.13% | 4.57% | 3.75% | -0.07% | -0.6% | 3.17% | 2.39% | 0.65% | -0.74% | -3.86%
COc1ccc(CNC(=O)c2ccc(-c3cc(-c4nnc(C)o4)ccc3C)cc2)cc1 | 16.3% | 3.35% | 0.16% | 3.36% | 12.7% | 7.99% | 14.7% | 6.56% | 13.6% | 3.07% | 4.31% | 5.02% | 5.86% | 0.61% | 0.95% | 1.81% | 3.19% | 8.37% | 8.19% | 5.26%
Clc1ccc(-c2nn3ncccc3c2-c2ccnc(Nc3ccccc3)n2)cc1 | 39.9% | 1.32% | 2.28% | 5.91% | 33% | 0.77% | 0.46% | -0.25% | -0.67% | 1.4% | 2.44% | 2.29% | -0.81% | 1.12% | -0.15% | 0.58% | 0.87% | 7.85% | -0.84% | 7.89%
O=S(=O)(CCNCc1ccc(-c2ccc3ncnc(Nc4ccc(OCc5cccc(F)c5)c(Cl)c4)c3c2)o1)c1ccccc1 | 10.8% | 6.48% | 5.62% | 5.49% | 5.63% | 4.83% | 7.44% | 8.36% | 9.44% | -1.43% | -0.49% | 10% | 7.19% | 2.7% | 3.71% | 6.62% | 5.75% | 4.32% | 5.17% | 0.2%
Fc1cccc(COc2ccc(Nc3ncnc4sc(-c5ccco5)cc34)cc2Cl)c1 | 6.92% | 5.47% | 3.29% | 6.46% | 7.36% | 4.94% | 8.32% | 6.61% | 8.59% | -1.76% | 3.25% | 5.72% | 4.19% | 1.79% | 1.67% | 5.17% | 3.75% | 2.39% | 4.77% | 1.93%
[O-][S+]1CCN(Cc2ccc(-c3ccc4ncnc(Nc5ccc(OCc6cccc(F)c6)c(Cl)c5)c4c3)o2)CC1 | 9.56% | 5.35% | 4.93% | 7.98% | 8% | 6.28% | 8.16% | 8.11% | 9.49% | 0.51% | 2.07% | 8.29% | 11.2% | 2.04% | 2.89% | 6.22% | 5.6% | 3.4% | 2.31% | -2.88%
CC(C)COC(=O)c1ccc2c(c1)/C(=C/Nc1ccc(S(N)(=O)=O)cc1)C(=O)N2 | 65.3% | 3.79% | 33.7% | 10.3% | 53.8% | 46.2% | 81.5% | 34% | 77.9% | -0.24% | 10.7% | -0.34% | 1.52% | -2.84% | 0.1% | -2.65% | -0.22% | -0.7% | 5.79% | 11.9%
